Source: PubChem BioAssay
The sample as a whole holds a higher share of hits than the screen did.
Dicer processing: human Dicer pre-microRNA cleavage inhibition. z-score at 25 µM. cat-ELCCA pre-miR-21 Dicer processing, chemiluminescence; active compounds read high. 47,000 tested, 6% active. Q9UPY3; in the data active = z-score above about 3, passing the limit was not always enough;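 note: higher signal means more uncleaved substrate so more Dicer inhibition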
Large screens that a line does not name were inactive.

COCCNc1nc2c(c(=O)n(Cc3ccc(F)cc3)c(=O)n2C)n1C	none
Cc1nc(C)c(S(=O)(=O)NCc2c(-c3ccccc3)noc2C)s1	none
CCSc1s[nH]c(=O)c1C#N	none
Oc1cccc(N2Cc3ccccc3C2)c1	Dicer processing 4.4
CCCC12CN3CC(CCC)(CN(C1)C3c1ccc(O)cc1)C2=O (configuration not stated)	none
CCOC(=O)O/N=C(\C(=O)c1ccccc1)c1ccccc1	none
Clc1ccc(-c2nnc(-c3ccccc3)o2)cc1	none
Cc1ccc(C(O)c2cccnc2)o1 (configuration not stated)	none
CCOc1ccc(C2C(C(=O)OC(C)C)=C(C)NC3=C2C(=O)CC(c2ccc(OC)cc2)C3)cc1 (configuration not stated)	none
Nc1nc(-c2ccccc2)cc(=O)[nH]1	none
Nc1nonc1C(=O)NCCNC(=O)c1cccc(Br)c1	Dicer processing 5.2
Cc1ccc(CSc2n[nH]c(=O)n2-c2cccc(Cl)c2)cc1	none
O=C(Oc1c(Cl)cc(Cl)c2cccnc12)c1cccs1	none
c1ccc(-c2noc(CSc3nnc(-c4cccs4)n3-c3ccccc3)n2)cc1	Dicer processing 3.6
Nc1ncc(-c2nnnn2-c2ccc(Br)cc2)c(-c2ccccc2)n1	none
COc1cccc(C2C3=C(CC(C)(C)CC3=O)Nc3nc(SCC(C)=O)[nH]c(=O)c32)c1 (configuration not stated)	none
COc1ccc(/C=N/Nc2nc(-c3ccccc3)cs2)cc1	none
FC(F)(F)Oc1ccc(C2c3ccsc3CCN2Cc2nc3ccccc3s2)cc1 (configuration not stated)	none
CCOCCOC(=O)C1=C(C)NC2=C(C(=O)CC(C)(C)C2)C1c1ccc(Br)cc1 (configuration not stated)	none
CCOC(=O)c1c(C)noc1-c1ccco1	Dicer processing 7.7
Cc1ccc(/C=C/c2nn3c(-c4ccco4)nnc3s2)cc1	Dicer processing 3.2
Cc1cccn2cc(-c3ccccc3Cl)nc12	none
ON(Cc1cccc(C(F)(F)F)c1)Cc1cccc(C(F)(F)F)c1	none
S=c1[nH]nc(C2CC2)n1-c1cccc(Cl)c1	none
O=C1CC(c2ccc3c(c2)OCO3)c2c(n[nH]c2-c2ccc(Cl)cc2)N1 (configuration not stated)	none
COC(=O)c1ccsc1NC(=O)CN1c2cccc3cccc(c23)S1(=O)=O	none
Cc1ccc(-c2nc(NC(=O)COc3ccc(Cl)cc3Cl)sc2C)cc1Cl	none
CCc1ccc2[nH]c3sc(C)nc3c2c1	none
COc1ccc(C(=O)Oc2cccc3cccnc23)cc1Cl	Dicer processing 4.37
COc1ccc(/C=C/c2nc(-c3ccc(C)cc3)no2)cc1OC	Dicer processing 3.8
COc1ccccc1Nc1nc(-c2sc(N)nc2C)cs1	none
CCOC(=O)c1c(C)n(-c2ccc(N(C)C)cc2)c2ccc(OCC(N)=O)cc12	Dicer processing 4.6
Cc1cccc(NC(C(=O)O)c2ccccc2)c1 (configuration not stated)	Dicer processing 5.4
COc1ccc(Oc2coc3cc(OC(=O)c4ccc(C)cc4)ccc3c2=O)cc1	none
COc1ccc(NC(=O)CSCC(=O)O)cc1OC	none
CCCc1nnc2c3c4c(sc3ncn12)CC(C)CC4 (configuration not stated)	Dicer processing 4.8
FC(F)(F)c1cccc(NC(=S)Nc2cccc(C(F)(F)F)c2)c1	none
CC(=O)Oc1ccc(C2C(C(=O)OCC(C)C)=C(C)NC3=C2C(=O)CC(c2ccccc2)C3)cc1 (configuration not stated)	Dicer processing 7
Cc1ccc(-n2[nH]c(C)c(C=Nc3ccc(Cl)cc3)c2=O)cc1	none
Clc1ccccc1-c1nnc2sc(/C=C/c3ccccc3)nn12	none
COC(=O)C(CC(C)C)NC(=O)CSc1nc(C)cc(=O)[nH]1 (configuration not stated)	none
CCN1CCN(c2ccc(Nc3ccnc4c3ccc3nsnc34)cc2)CC1	none
Cc1[nH]c2ccccc2c1C(=O)CSc1nnc(-c2cccs2)n1C	none
Cc1cc(C(=O)O)nc2ccccc12	none
CCOC(=O)[C@@H](Cc1ccccc1)NS(=O)(=O)c1ccc(C)cc1	none
CCCCCCCc1ccc(C(=O)NC(=S)Nc2ccccn2)cc1	none
CCOC(=O)C1=C(C)NC2=C(C(=O)CC(c3cccs3)C2)C1c1ccsc1 (configuration not stated)	none
Fc1ccccc1NC(=S)N/N=C/c1cccc2ccccc12	Dicer processing 3.4
C=C1CC(=O)N(c2ccc(OC(F)(F)F)cc2)C1=O	none
CCN=c1cc2oc3cc(NCC)c(C)cc3c(-c3ccccc3C(=O)O)c-2cc1C	none
COC(=O)C1=C(C)N=C2SCCC(=O)N2C1c1ccc(OC(C)=O)cc1 (configuration not stated)	none
CS/C(=C(/C#N)S(=O)(=O)C(C)C)N1CCCC1	none
COc1ccc2c(c1)N(C(=O)Nc1ccc(Cl)cc1)C(C)(C)C=C2C	none
CCCNC(=O)O/N=C/c1csc([N+](=O)[O-])c1	none
COc1ccc(C2/C(=C(/O)c3ccc(C)cc3)C(=O)C(=O)N2CC(C)O)cc1 (configuration not stated)	none
Cc1ccc(C(=O)Nc2nc(-c3ccc(C)c(Cl)c3)c(C)s2)cc1	none
O=C(NC1CCCC1)c1cc2n(n1)C(C(F)(F)F)CC(c1ccccc1)N2 (configuration not stated)	none
CCOC(=O)c1c(C)n(-c2ccc(N(C)C)cc2)c2ccc(OC)cc12	none
Cc1ccc(S(=O)(=O)Nc2ccc(Cl)c3cccnc23)cc1	Dicer processing 3.24
CCN1C(=O)C(O)(CC(=O)c2cccs2)c2ccccc21 (configuration not stated)	none
CCOC(=O)c1cn(S(=O)(=O)c2ccc(F)cc2F)nc1C(F)(F)F	none
O=C(O)CCC1CCCCCCCCCCC1=O (configuration not stated)	none
CC1(C)Cc2c(c(N3CCOCC3)nc3sc4c(NCCCO)ncnc4c23)CO1	none
Oc1ccccc1C1=NN2C(C1)c1ccccc1OC2c1cccs1 (configuration not stated)	none
COc1ccc(C2CC(=O)C3=C(C2)NC(C)=C(C(=O)OC2CCCC2)C3c2ccc(OC)cc2)cc1 (configuration not stated)	none
CS(=O)(=O)n1nc(-c2ccco2)nc1SCc1ccccc1	none
FC(F)(F)c1cnc(N2CCN(Cc3c[nH]c4ccccc34)CC2)c(Cl)c1	none
O=c1ccc2c(-c3ccccc3)c3ccc(O)cc3oc-2c1	Dicer processing 3.1
CNC(=S)N(Cc1cccnc1)Cc1cccc(Cl)c1Cl	none
Cc1ccc(C2CC(C(F)(F)F)n3ncc(C(=O)N(C)C4CCCCC4)c3N2)cc1 (configuration not stated)	none
CCOc1cc(C2c3c(oc4ccccc4c3=O)C(=O)N2c2ccccn2)ccc1O (configuration not stated)	none
O=C(NNC(=NS(=O)(=O)c1ccccc1)NNC(=O)c1cccc(Cl)c1)c1cccc(Cl)c1	Dicer processing 3.1
C=CCNc1nc(-c2ccccc2)cs1	none
COc1ccc(OCc2nc(-c3ccncc3)no2)cc1	none
